Marburg entry inh – inhibitors of Marburg virus binding or cell entry; AID 540276; Potency, µM (titrated, usually from 37.8 µM), for the others: top-dose activity change, negative = inhibition, most hits filed as inhibitors; Marburg virus pseudotyped entry inhibition, cell reporter; 300,000 compounds, 1.8% hits; calls by dose curve; tested in HEK293 cells; further: potency means the concentration at half of the fitted maximal effect
VACV mCherry inh – vaccinia inhibition (mCherry reporter). 310,000 compounds, 0.63% hits. Vaccinia virus mCherry reporter infection, fluorescence. Potency, µM (series often up to 36.5 µM), for inactives: at the highest dose activity change, negative = inhibition, actives largely listed as inhibitors; calls by dose curve; tested in A549 cells; further: potency means the concentration at half of the fitted maximal effect; nearly all actives have a fitted effect of over 35% in size
HCMV antiviral – inhibitors of human cytomegalovirus | HFF cells, HCMV-luciferase reporter, 72 h; hits give low values | activity change, negative = inhibition, % at 57.5 µM | 410,000 compounds, 4.5% hits; in the data active means activity change below about -60%; inconclusive means no clear call, values can overlap the other calls; inactive means above about -39%
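Steps: HFFs plated, 16 h 37C; compounds added; HCMV-luciferase added to MOI 1 PFU/cell; 72 h 37C; OneGlo reagent, 5 min room temperature; luminescence read, normalized to controls.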
Vaccinia Venus – inhibitors of vaccinia virus (Venus reporter) | Vaccinia virus Venus reporter expression, fluorescence | Potency, µM (series often up to 36.5 µM), for inactives: top-dose activity change, negative = inhibition, hits mostly inhibitors | 330,000 compounds, 0.46% hits | AID 720580; calls by dose curve; tested in A549 cells; further: potency means the concentration at half of the fitted maximal effect; nearly all actives have a fitted effect of over 30% in size
FMDV inh – antivirals against foot and mouth disease virus; 410,000 compounds, 1.2% hits; FMDV antiviral cell-based qHTS; Potency, µM (top dose mostly 57.9 µM), inactives show at the highest dose activity change, negative = inhibition, actives largely listed as inhibitors; AID 1159524; calls by dose curve; tested in HEK293T cells; further: read-out not given here; potency means the concentration at half of the fitted maximal effect; nearly all actives have a fitted effect of over 45% in size
Lassa entry inh – Lassa virus entry inhibition; Lassa virus pseudotype entry inhibition, cell reporter; Potency, µM (series often up to 37.9 µM), for inactives: at the highest dose activity change, negative = inhibition, hits mostly inhibitors; 300,000 compounds, 1.2% hits; calls by dose curve; tested in HEK293 cells; further: potency means the concentration at half of the fitted maximal effect; nearly all actives have a fitted effect of over 50% in size
Active calls of the source: *; i = inactive; ? = inconclusive; . = not tested or not shown; + = active, no number; ! = not confirmed by another sample; [ ] = dose if it differs, or a comment. In the library only some 6.5% were active in any assay of this set; here they are far more common. On the % scale 0 is the no-effect control and ±100 the full control effect.

SMILES	Marburg entry inh	VACV mCherry inh	HCMV antiviral	Vaccinia Venus	FMDV inh	Lassa entry inh
COc1ccccc1N1CCN(Cc2ccc(Br)s2)CC1	?	.	-81*	.	?	?
COc1ccc(Cl)cc1NC(=O)CSc1nccn1-c1ccc(Cl)cc1	.	-7%	-82*	-20%	?	-27%[46.1 µM]
CCCN(CCC)C(=O)Cn1c(=O)n(CCCCCC(=O)NCc2ccccc2Cl)c(=O)c2sccc21	-2%[46.1 µM]	-14%	-21	-18%	-16%	13%[46.1 µM]
COc1ccc(Cc2c3cc(OC)c(OC)cc3cc[n+]2C)cc1OC	.	i	.	-7%	-10%	.
O=C(Nc1cccc(N2CCC(NCc3cnn(-c4cccc(F)c4)c3)CC2)c1)c1ccncc1	.	-23%	.	-3%	-30%	.
COc1ccc(C(=O)/C=C/C(=O)N(CC(=O)NC2CCCCC2)Cc2cccs2)c(O)c1	.	.	-100*	.	6.3µM*	.
COc1ccc2c(c1OC)CN1CCc3cc4c(cc3C1C2)OCO4 (stereo not given)	?	-15%	-87*	-20%	?	?
O=C(Nc1ccc(-c2csc(Nc3ccccc3)n2)cc1)c1cc([N+](=O)[O-])cc(C(F)(F)F)c1	.	16µM*	-74*	?	25µM*	.
O=C(COc1ccc(C(=O)c2ccc(F)cc2)cc1)NCc1ccc(F)cc1	-24%	?	-78*	-26%	-28%	?
Fc1ccc(NC(=S)Nc2cc(-c3ccccc3)[nH]n2)cc1Cl	?	-13%	-32	-9%	-13%	?
CCN(C(C)=O)c1cnc(C=NNC(N)=S)c2ccccc12	?	?	-97*	?	2%	8.9µM*
COc1ccccc1C(OC(=O)c1ccco1)C(=O)NC(C)(C)C (stereo not given)	18%	.	-82*	.	-3%	17%
COc1ccc(OC)c([C@H]2C(C(=O)c3sc(C)nc3C)=C(O)C(=O)N2CCN2CCOCC2)c1	-11%[46.1 µM]	.	.	.	.	.
Nc1c(C(=O)Nc2ccc(OC(F)(F)F)cc2)sc2nc3c(cc12)N1CCC3CC1	-23%[46.1 µM]	?	-78*	?	25µM*	-21%[46.1 µM]
Cc1cccc(CN2C(=O)/C(=C\c3ccc(C(=O)NCCN4CCOCC4)cc3)Sc3ccccc32)c1	?	-4%	.	-26%	40µM*	?
CCS(=O)(=O)N1CC2(C1)CN(S(=O)(=O)c1ccc(C)cc1)[C@@H](CO)c1[nH]c3cc(OC)ccc3c12	.	.	3	.	.	.
Cc1ccc(C(C)C)c(OCc2ccc(C(=O)N/N=C/c3cccc(O)c3O)cc2)c1	7.3µM*	10µM*	.	?	?	12µM*
CCn1c(C(=O)O)c(S(=O)(=O)c2ccc(Cl)cc2)c2ccccc21	.	.	-40	.	-7%	.
CSC1=NCCN1C(=O)c1c(F)cccc1Cl	?	i	-100*	-12%	-2%	0%
S=C(NCC1CCCO1)N1CCN(c2ccccc2)CC1 (stereo not given)	?	2%	-31	-6%	13%	0%
CCOC(=O)Cn1c(=O)c2c(nc(Br)n2Cc2ccccc2Cl)n(C)c1=O	-20%	-11%	37	-5%	?	?
CCNC(=O)CC1C(=O)N(c2cccc(OC)c2)C(=O)N1Cc1ccc(OC)c(OC)c1 (stereo not given)	-1%[46.1 µM]	2%	0	-3%	-1%	-2%[46.1 µM]
Cc1ccc(NC(=O)C2CCN(S(=O)(=O)c3ccc4c(c3)CCCC(=O)N4)CC2)c(Br)c1	10%[46.1 µM]	-8%	+!	-19%	-18%	?
O=C(Nc1ccc2c(c1)OCCO2)c1ccc(Br)s1	7.9µM*	-18%	-5	-21%	?	5.6µM*
